According to PubChem BioAssay (Tox21):
Unmarked numbers belong to inactive results. Records with an inconclusive call do not appear. A call without a number means that no potency is given here. Active and inactive are the calls of the source. Unless noted, calls follow the shape of the dose curve; as a rule, active = well fitted curve in the direction sought with a large enough effect in the repeat runs; inconclusive = weak or mixed curves; inactive = flat fitted curve, though single readings scatter.

Key:
[1] = qHTS assay to test for compound auto fluorescence at 535 nm (green) in HEK293 cells (AID 720680)
[2] = qHTS assay to test for compound auto fluorescence at 460 nm (blue) in HEK293 cell free culture (AID 720681)
Summary of the method: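 Blue fluorescence (Ex 405/Em 460 nm, triamterene-equivalent) was read immediately after pin transfer of compound or DMSO into medium (DMEM, 10% FBS) without cells.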

[3] = qHTS assay to test for compound auto fluorescence at 535 nm (green) in HEK293 cell free culture (AID 720682)
Summary of the method: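 Read-out: 485/535 nm fluorescence intensity, calibrated against fluorescein. Medium only (DMEM + 10% FBS, no cells); test compound or DMSO vehicle added by pintool before plate reading.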

[4] = qHTS assay to test for compound auto fluorescence at 590 nm (red) in HEK293 cell free culture (AID 720683)
Summary of the method: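 Red-channel autofluorescence of compounds in culture medium (DMEM, 10% FBS), no cells, measured at 540/590 nm. Rose Bengal sodium is the reference fluorophore for equivalence.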

[5] = qHTS assay to test for compound auto fluorescence at 590 nm (red) in HepG2 cell free culture (AID 720684)
Summary of the method: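 Plate contents were MEM with 10% FBS plus test compound or DMSO, no cells. Fluorescence was recorded with 540 nm excitation and 590 nm emission.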

[6] = qHTS assay to test for compound auto fluorescence at 460 nm (blue) in HepG2 cell free culture (AID 720685)
Summary of the method: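 Compound (23 nL) or DMSO pinned into cell-free MEM with 10% FBS; blue fluorescence read at 405/460 nm excitation/emission, expressed as auto-fluorescence equivalency to triamterene.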

[7] = qHTS assay to test for compound auto fluorescence at 535 nm (green) in HepG2 cell free culture (AID 720686)
[8] = qHTS assay to test for compound auto fluorescence at 460 nm (blue) in HepG2 cells (AID 720687)
Summary of the method: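 Blue-channel autofluorescence (Ex/Em 405/460 nm, triamterene-equivalent) was measured after 1 hr compound exposure at 37 C, 5% CO2. Cells were HepG2, plated overnight at 37 C in MEM plus 10% FBS.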

[9] = target: Glucocorticoid receptor (Homo sapiens) (UniProt P04150); experiment: qHTS assay to identify small molecule agonists of the glucocorticoid receptor (GR) signaling pathway (AID 720691; active = well fitted activation curve with a large enough effect in the signal ratio in the repeat runs, not every such curve was filed as active; the % refers to the signal ratio; also: potency is read from the fitted curve at half-maximal effect)
Summary of the method: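 Fluorescence intensity from LiveBLAzer B/G FRET substrate (2 h, room temperature) reports beta-lactamase expression driven by the glucocorticoid response element in GR-bla HeLa cells after 18 h compound exposure at 37 C.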

[10] = target: Glucocorticoid receptor (Homo sapiens) (UniProt P04150); experiment: qHTS assay to identify small molecule antagonists of the glucocorticoid receptor (GR) signaling pathway (AID 720692; active = well fitted inhibition curve with a large enough effect in the signal ratio in the repeat runs, not every such curve was filed as active; the % refers to the signal ratio)
Summary of the method: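 HeLa GR-bla cells; cmpd + dex 5 nM final, 18 h 37 C; LiveBLAzer B/G FRET substrate 2 h RT; fluorescence intensity read. Antagonist mode, qHTS.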

Chain of Glucocorticoid receptor (Homo sapiens) (P04150 whole entry, looked up): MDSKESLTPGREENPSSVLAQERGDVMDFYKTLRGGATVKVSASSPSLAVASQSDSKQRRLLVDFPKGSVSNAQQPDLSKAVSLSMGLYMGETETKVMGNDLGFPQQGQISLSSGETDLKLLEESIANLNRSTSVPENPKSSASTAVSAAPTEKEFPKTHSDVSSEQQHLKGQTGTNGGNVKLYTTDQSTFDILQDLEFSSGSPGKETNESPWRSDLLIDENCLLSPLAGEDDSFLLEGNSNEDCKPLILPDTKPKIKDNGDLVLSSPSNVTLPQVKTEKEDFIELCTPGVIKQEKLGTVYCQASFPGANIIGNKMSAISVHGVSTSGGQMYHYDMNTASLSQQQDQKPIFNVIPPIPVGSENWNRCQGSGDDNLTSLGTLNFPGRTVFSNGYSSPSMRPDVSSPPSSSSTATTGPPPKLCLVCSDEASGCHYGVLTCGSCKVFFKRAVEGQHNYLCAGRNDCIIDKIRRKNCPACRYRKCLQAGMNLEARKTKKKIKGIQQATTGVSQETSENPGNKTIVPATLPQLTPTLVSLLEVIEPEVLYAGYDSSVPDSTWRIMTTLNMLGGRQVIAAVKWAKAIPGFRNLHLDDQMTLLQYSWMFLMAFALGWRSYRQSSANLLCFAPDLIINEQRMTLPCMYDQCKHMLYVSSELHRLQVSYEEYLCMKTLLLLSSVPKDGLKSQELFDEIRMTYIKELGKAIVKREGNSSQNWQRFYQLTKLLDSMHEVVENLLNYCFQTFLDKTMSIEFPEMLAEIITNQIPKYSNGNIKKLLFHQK

SMILES | outcome [1] | outcome [2] | outcome [3] | outcome [4] | outcome [5] | outcome [6] | outcome [7] | outcome [8] | Potency [9] | Potency [10]
NC(=O)COCCN1CCN(C(c2ccccc2)c2ccc(Cl)cc2)CC1 (centres undefined) | inactive | inactive | inactive | inactive | inactive | inactive | inactive | inactive | inactive | inactive
O=C1CCCC(=O)C1 | inactive | inactive | inactive | inactive | inactive | inactive | inactive | inactive | inactive | inactive
NC(=O)Nc1ccccc1 | inactive | inactive | inactive | inactive | inactive | inactive | inactive | inactive | inactive | –
O=C(O)c1ccccc1OP(=O)(O)O | inactive | inactive | inactive | inactive | inactive | inactive | inactive | inactive | inactive | inactive
CCOC(=O)c1ccc(C)cc1 | inactive | inactive | inactive | inactive | inactive | inactive | inactive | inactive | inactive | inactive
c1cnc(N2CCN(Cc3ccc4c(c3)OCO4)CC2)nc1 | inactive | inactive | inactive | inactive | inactive | inactive | inactive | inactive | inactive | inactive
O=C[C@H](O)[C@@H](O)[C@H](O)[C@H](O)CO | inactive | inactive | inactive | inactive | inactive | inactive | inactive | inactive | inactive | inactive
COC(=O)CCSCCC(=O)OC | inactive | inactive | inactive | inactive | inactive | inactive | inactive | inactive | inactive | –
CC/C=C\CC/C=C/C(OCC)OCC | inactive | inactive | inactive | inactive | inactive | inactive | inactive | inactive | inactive | –
Cn1c(N)c(N=O)c(=O)n(C)c1=O | inactive | inactive | inactive | inactive | inactive | inactive | inactive | inactive | inactive | inactive
CC(=O)CC(C)C | inactive | inactive | inactive | inactive | inactive | inactive | inactive | inactive | inactive | inactive
OC1CCCCC1c1ccccc1 (centres undefined) | inactive | inactive | inactive | inactive | inactive | inactive | inactive | inactive | inactive | inactive
C[N+](C)(C)CC(O)CC(=O)[O-] (centres undefined) | inactive | inactive | inactive | inactive | inactive | inactive | inactive | inactive | inactive | inactive
COc1nc(N)nc2c1ncn2[C@@H]1O[C@H](CO)[C@@H](O)[C@@H]1O | inactive | inactive | inactive | inactive | inactive | inactive | inactive | inactive | inactive | inactive
NS(=O)(=O)c1ccc(C(=O)O)cc1 | inactive | inactive | inactive | inactive | inactive | inactive | inactive | inactive | inactive | inactive
c1ccc([C@H]2CN3CCSC3=N2)cc1 | inactive | inactive | inactive | inactive | inactive | inactive | inactive | inactive | inactive | –
CC(C)CCCC(C)N (centres undefined) | inactive | inactive | inactive | inactive | inactive | inactive | inactive | inactive | inactive | inactive
CC(=O)OCC(=O)[C@@]1(O)CCC2C3CCC4=CC(=O)CC[C@]4(C)C3[C@@H](O)C[C@@]21C (some centres undefined) | inactive | inactive | inactive | inactive | inactive | inactive | inactive | inactive | 134 nM (active) | –
O=C(O)CCCl | inactive | inactive | inactive | inactive | inactive | inactive | inactive | inactive | inactive | inactive
CCN(Cc1ccncc1)C(=O)C(CO)c1ccccc1 (centres undefined) | inactive | inactive | inactive | inactive | inactive | inactive | inactive | inactive | inactive | –
O=Cc1cccc([N+](=O)[O-])c1 | inactive | inactive | inactive | inactive | inactive | inactive | inactive | inactive | inactive | inactive
CCCN(CCC)CCc1cccc2c1CC(=O)N2 | inactive | inactive | inactive | inactive | inactive | inactive | inactive | inactive | inactive | –
CCC=O | inactive | inactive | inactive | inactive | inactive | – | inactive | inactive | – | –
O=c1cc(CO)occ1O | inactive | inactive | inactive | inactive | inactive | inactive | inactive | inactive | inactive | inactive
COC(=O)CC(C)=O | inactive | inactive | inactive | inactive | inactive | inactive | inactive | inactive | inactive | inactive
CC(C[N+](C)(C)C)OC(N)=O (centres undefined) | inactive | inactive | inactive | inactive | inactive | – | inactive | inactive | inactive | inactive
